# In ChEMBL document CHEMBL2218924, “A broad activity screen in support of a chemogenomic map for kinase signalling research and drug discovery” (Biochem J, 2013):
# Molecular target: Ribosomal protein S6 kinase alpha-3 (Homo sapiens) (UniProt P51812)
# Conditions: at 1 µM
# Chain of Ribosomal protein S6 kinase alpha-3 (Homo sapiens) (P51812 whole entry): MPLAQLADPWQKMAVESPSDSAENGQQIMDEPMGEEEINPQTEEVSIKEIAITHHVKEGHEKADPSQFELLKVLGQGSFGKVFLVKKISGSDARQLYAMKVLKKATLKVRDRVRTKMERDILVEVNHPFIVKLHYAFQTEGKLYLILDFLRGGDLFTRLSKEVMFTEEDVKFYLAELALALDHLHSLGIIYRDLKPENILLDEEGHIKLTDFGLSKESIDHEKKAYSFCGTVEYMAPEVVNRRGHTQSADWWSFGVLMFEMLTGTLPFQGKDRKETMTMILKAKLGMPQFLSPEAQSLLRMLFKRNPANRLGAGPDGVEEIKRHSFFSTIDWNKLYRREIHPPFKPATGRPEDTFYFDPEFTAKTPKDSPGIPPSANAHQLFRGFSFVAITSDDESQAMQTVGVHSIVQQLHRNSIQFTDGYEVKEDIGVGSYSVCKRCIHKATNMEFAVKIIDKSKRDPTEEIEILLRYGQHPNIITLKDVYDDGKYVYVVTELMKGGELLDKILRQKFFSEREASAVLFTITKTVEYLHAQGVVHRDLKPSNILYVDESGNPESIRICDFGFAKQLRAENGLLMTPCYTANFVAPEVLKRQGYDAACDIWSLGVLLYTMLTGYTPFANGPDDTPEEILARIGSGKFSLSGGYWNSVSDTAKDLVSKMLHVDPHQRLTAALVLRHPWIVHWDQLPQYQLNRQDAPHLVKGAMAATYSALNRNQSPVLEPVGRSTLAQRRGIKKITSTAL
row,SMILES,residual activity
1,Oc1c2ccccc2c2c3c(cccc13)N=N2,54%
2,Nc1nc(Nc2ccc(S(N)(=O)=O)cc2)nn1C(=S)Nc1c(F)cccc1F,0%
3,O=C1Nc2ccc(Br)cc2/C1=C\c1cc2c([nH]1)CCCC2,45%
4,Cc1nc(-c2ccccc2)c(-c2ccncc2)o1,60%
5,COc1cc2ncnc(Nc3ccc(O)c(Br)c3)c2cc1OC,39%
6,Nc1cccc(-c2cc3c(Oc4cccc(O)c4)ncnc3[nH]2)c1,68%
7,CCOc1cc2ncnc(Nc3cccc(Br)c3)c2cc1OCC,102%
8,CO[C@H]1C[C@@H]2CC[C@@H](C)[C@@](O)(O2)C(=O)C(=O)N2CCCC[C@H]2C(=O)O[C@H]([C@H](C)C[C@@H]2CC[C@@H](O)[C@H](OC)C2)CC(=O)[C@H](C)/C=C(\C)[C@@H](O)[C@@H](OC)C(=O)[C@H](C)C[C@H](C)/C=C/C=C/C=C/1C,44%
9,COc1cc2ncnc(Nc3ccc(Oc4ccccc4)cc3)c2cc1OC,104%
10,COc1ccc(OC)c2c(=S)c3ccccc3[nH]c12,99%
11,CO[C@H]1[C@@H](OC)C[C@H](C)[C@@H](OC)C2=CC(=O)C=C(NC(=O)/C(C)=C/C=C/[C@H](OC)[C@@H](OC(N)=O)/C(C)=C/[C@@H]1C)C2=O,50%
12,Cc1ccc(NC2=CC(=O)c3sc(C)nc3C2=O)cc1,117%
13,O=C1NC(=O)/C(=C\c2ccc3nccnc3c2)S1,61%
14,O=C1c2ccccc2-[n+]2ccc3c([nH]c4ccccc43)c21,55%
15,COc1ccc(CNc2nc(N(CCO)CCO)nc3c2ncn3C(C)C)cc1,31%
16,CN(C)c1ccc(/C=C2\C(=O)Nc3ccccc32)cc1,47%
17,Oc1ccc(Nc2nc(-c3ccc(Cl)cc3)cs2)cc1,75%
18,CC(C)n1cnc2c(NCc3ccccc3)nc(NCCCO)nc21,101%

row,SMILES,residual activity
1,N#Cc1cnc2cnc(NCc3cccnc3)cc2c1Nc1ccc(F)c(Cl)c1,0%
2,CC#CC(=O)Nc1cc2c(Nc3ccc(F)c(Cl)c3)ncnc2cn1,104%
3,Cn1cc(/C=C2\C(=O)Nc3ccc(S(N)(=O)=O)cc32)c2ccccc21,9%
4,NC(=O)c1ccc2[nH]c(-c3ccc(Oc4ccc(Cl)cc4)cc3)nc2c1,30%
5,COc1ccc(C(=O)Nc2sc3c(c2C(N)=O)CCCC3)cc1OC,111%
6,N#CCCc1ccc2c(c1)-c1[nH]c3ccc([N+](=O)[O-])cc3c1CC(=O)N2,9%
7,Cn1cnc2cc3c(Nc4cccc(Br)c4)ncnc3cc21,108%
8,N#C/C(=C(\N)Sc1ccc(N)cc1)c1ccccc1C(F)(F)F,28%
9,Nc1ccc2ncnc(NCCc3ccc(Oc4ccccc4)cc3)c2c1,49%
10,O=c1cc(-c2cccc3c2Sc2ccccc2S3)oc(N2CCOCC2)c1,106%
11,Cc1cc2ncc(-c3ccccc3)nc2cc1C,50%
12,O=C(Nc1cccc(Nc2cc(Nc3cccc(C(F)(F)F)c3)ncn2)c1)C1CC1,106%
13,O=C1NC(=O)c2c1c1c3ccccc3[nH]c1c1[nH]c3cc(Br)ccc3c21,49%
14,O=C(Nc1cccc(Nc2nccc(Nc3cccc(C(F)(F)F)c3)n2)c1)C1CC1,45%
15,Oc1ccc(-c2nc(-c3ccc(F)cc3)c(-c3ccncc3)[nH]2)cc1,55%
16,CC[n+]1c(/C=C/N(C)c2ccccc2)n(-c2ccccc2)c2ccc(-c3nc4ccccc4s3)cc21,94%
17,O=C1NC(=O)c2cc(Nc3ccc(F)cc3)c(Nc3ccc(F)cc3)cc21,123%
